# Data reported in PubChem BioAssay AID493203 (National Center for Advancing Translational Sciences (NCATS), 2011).
# Records with an inconclusive call do not appear. Unmarked numbers belong to inactive results. The source made the active and inactive calls. The call rests on the fitted dose curve; in most records, active means well fitted activation curve with a large enough effect; inconclusive means small, poorly fitted or top-dose-only effect; inactive means flat fitted curve, though single readings scatter.
# Assay: qHTS Assay for NPC1 Promoter Activators: Initial hit validation from the primary screen;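 on activity, positive = activation: reporter driven by the mutant form of the NPC1 promoter; % of control where 0% means no effect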
# Conditions: Huh7 NPC1 promoter-luciferase reporter, luminescence, 24 h; series mostly up to 46.1 µM; activity, positive = activation: at the top concentration
# Procedure, shortened: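 Huh7 cells stably carrying NPC1 promoter-luciferase, 1500 cells per well in OP-MEM I with 10% FBS; compounds added after 2 hours and incubated 24 hours at 37C. Luminescence read 10 minutes after Amplite luciferase reagent.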
# Potency means the concentration at half of the fitted maximal effect.
Structure (SMILES),Potency,"activity, positive = activation [%]"
COc1ccc(-c2nnc(SCC(=O)/C(C#N)=C(\C)N)o2)cc1,223 nM (active),
CC1CC(C)CN(CC(=O)N2CCOCC2)C1 (centres undefined),,0.776
COc1cccc(CNC(=O)CN(c2cc(C)cc(C)c2)S(=O)(=O)c2c(C)noc2C)c1,,-4.87
N#C/C(=C\c1ccc[nH]1)C(=O)Nc1ccccc1Cl,3970 nM (active),
Cc1ccc(S(=O)(=O)N2CCN(c3cnn(C)c(=O)c3Cl)CC2)cc1,,-3.18
COC(=O)c1cn(NC(=O)C2CCCCC2)c(=O)c2ccccc12,,-0.672
C=CCOC(=O)N1CCN(c2cccc(C(F)(F)F)c2)CC1,,-3.82
CCCC(C)NC(=O)c1ccc(OCc2ccc(Cl)cc2)c(OC)c1 (centres undefined),,5.79
O=CN1CCN(C(=O)c2ccccc2Cl)CC1,,4.57
OCCC1CN(Cc2nc3ccccc3s2)CCN1C1CCCC1 (centres undefined),,6.25
CC(C)(C)C(=O)N/C(N)=N/c1nc2ccccc2o1,499 nM (active),
Cc1ccc(N=Cc2sc(O)c3ccccc23)c(C)c1,1770 nM (active),
CCC(=O)Nc1cc(-c2cc3ccccc3oc2=O)ccc1OC,1120 nM (active),
O=[N+]([O-])c1cnccc1Nc1ccc(F)cc1,,9.68
CC(=O)Nc1ccc(NC(=O)COc2ncnc3ccccc23)cc1,,7.96
Cc1nc(-c2ccc(S(=O)(=O)Oc3ccc(Cl)cc3Cl)s2)cs1,,-17.2
O=C(c1cc2cc(Br)ccc2[nH]1)N1CCc2ccccc21,12500 nM (active),
CCOc1cc(C2C(C#N)=C(N)Oc3n[nH]c(C)c32)ccc1OCCN1CCOCC1 (centres undefined),,-5.42
Cc1ccc2nc(Nc3ccc(Cl)cc3)c3nncn3c2c1,,4.35
